The record followed here is PubChem BioAssay (EPA / NIEHS).

Calls of active or inactive are those of the source. The calls were made as follows: active = hit-call score of the fitted dose curve at least 0.9, where 1 is the maximum; inactive = score below 0.9.

The nature of this assay: APR_HepG2_p53Act_1hr: Apredica 1-hour HepG2 Assay for p53 Activation (AID 2282671). The conditions noted are these: high-content imaging, actives raise or lower the signal. The procedure: APR_HepG2_1hr is a cell-based, multiplexed-readout assay that uses HepG2, a human liver cell line, with measurements taken at 1 hour after chemical dosing in a 384-well plate.APR_HepG2_p53Act_1hr is one of 10 assay component(s) measured or calculated from the APR_HepG2_1hr assay. It is designed to make measurements of dna content, a form of viability reporter, as detected with fluorescence intensity signals by HCS Fluorescent Imaging technology.Data from the assay component APR_HepG2_p53Act_1hr was analyzed into 1 assay endpoint. This assay endpoint, APR_HepG2_p53Act_1hr, was analyzed with bidirectional fitting relative to DMSO as the negative control and baseline of activity. Using a type of viability reporter, measures of protein for gain or loss-of-signal activity can be used to understand the signaling at the pathway-level as they relate to the gene TP53. Furthermore, this assay endpoint can be referred to as a primary readout, because this assay has produced multiple assay endpoints where this one serves a signaling function. To generalize the intended target to other relatable targets, this assay endpoint is annotated to the dna binding intended target family, where the subfamily is tumor suppressor.
Cells were treated with dimethyl sulfoxide (DMSO) as a solvent control at a final concentration of 0.5% v/v or with compounds in DMSO with a resulting final DMSO concentration of 0.5% v/v. Compound treatment was done at concentrations of 0.39, 0.78, 1.56, 3.12, 6.24, 12.5, 25, 50, 100, and 200 uM in duplicate on each plate. Cells were treated with compounds for 1, 24, or 72 hr. Carbonyl […] m-chloro-phenylhydrazone (CCCP) and taxol were used as positive controls for mitochondrial function and cytoskeletal stability, respectively; DMSO served as the negative control for this experiment. Cells were fixed by the direct addition of 50 uL formaldehyde in Hank's Balanced Salt Solution (HBSS) to a final concentration of 3.7%. After incubation in the fixation medium for 30 min at room temperature (293-298 K), cells were rinsed twice with HBSS and treated with cell permeabilization buffer (16 uL of 0.5% Triton X-100) for 10 min at room temperature (293-298 K) before labeling. For mitochondrial membrane potential and mitochondrial measurements, pre-fixed cells were incubated with 50 uL of MitoTracker Red CMXRos (Invitrogen) at a concentration of 250 nM for 30 min before fixation. In the remaining cases, post-fixed cells were labeled by incubation with a multiplexed mixture of primary antibodies in HBSS for 60 min at room temperature (293-298 K) to detect immunoreactivity of c-Jun (1:500), phospho-histone H3 (1:100), phospho-histone H2A.x (1:200), p53 (1:400), alpha-tubulin (1:200) and Hoechst 33342 (2 ug/mL). Cells were labeled for multiplexed imaging on two separate plates: a) Hoechst 33342, MitoTracker Red, phospho-histone H3, and alpha-tubulin, and b) Hoechst 33342, phospho-histone H2A.x, and c-Jun. A final rinse with HBSS (50 uL) was performed before analysis. The primary and secondary antibodies for the proteins were phospho-histone H3 (rabbit anti-phospho-histone H3 and FITC-donkey anti-rabbit IgG), phospho-histone H2A.x (mouse anti-phospho-histone H2A.x and FITC-donkey anti-mouse IgG), c-Jun (rabbit anti-phospho-c-Jun and Cy3-donkey anti-rabbit IgG), p53 (sheep anti-p53 and Cy5-donkey anti-sheep IgG), alpha-tubulin (mouse anti-alpha-tubulin and Cy5-donkey anti-mouse IgG). These antibodies are available as the CellCiphr HepG2 assay kit (Millipore).Digital images of each well were captured using a Cellomics ArrayScan VTI (Thermo Scientific Cellomics) (0.8 NA objective, 0.63x optical coupler, and XF-93 filter set) at 20x magnification. The images were acquired using the autofocus feature of the ArrayScan instrument, which entails the following steps. First, the camera focuses on channel 1 (Hoechst 33342), where nuclei are identified. Second, a Z offset of 1 um is used for capturing mitochondria (MitoTracker Red). […]
Take `COc1ccc(C(=CC(=O)N2CCOCC2)c2ccc(Cl)cc2)cc1OC`: the call was inactive.

Turning to `CCOC(=O)CC(SP(=O)(OC)OC)C(=O)OCC` (stereo not given), the compound was classed as inactive.

For the compound `C[Si](Cn1cncn1)(c1ccc(F)cc1)c1ccc(F)cc1`, the compound was classed as inactive.

Take `COP(=O)(NC(C)=O)SC` (stereo not given): the compound was classed as inactive.

`Cc1cc(C2CC2)nc(Nc2ccccc2)n1`: the compound was called inactive.

As for `CCC(=NOC/C=C/Cl)C1=C(O)CC(C2CCOCC2)CC1=O` (stereo not given), the compound was classed as inactive.

As to `CCCOCC(=Nc1ccc(Cl)cc1C(F)(F)F)n1ccnc1`, the compound was called inactive.

Regarding `CCCOc1nn(C(=O)NS(=O)(=O)c2ccccc2C(=O)OC)c(=O)n1C`, the compound was classed as inactive.

With `CC1=NNC(=O)N(/N=C/c2cccnc2)C1`, the call was inactive.

As for `CCCCOC(=O)[C@@H](C)Oc1ccc(Oc2ccc(C#N)cc2F)cc1`, the compound was called inactive.

As to `S=C1NCCN1`, the compound was classed as inactive.

On to `CC(C)=CC1C(C(=O)OCN2C(=O)C3=C(CCCC3)C2=O)C1(C)C` (stereo not given), for which the result was inactive.

Take `CCOP(=S)(OCC)Oc1ccc2c(C)c(Cl)c(=O)oc2c1`: the compound was called inactive.

In the case of `N#CSCSC#N`, the compound was classed as inactive.

`CCCCOC(=O)c1ccccc1C(=O)O`: the compound was called inactive.

Take `COc1cccc(C(=O)NN(C(=O)c2cc(C)cc(C)c2)C(C)(C)C)c1C`: the compound was called inactive.

In the case of `CN1COCN(Cc2cnc(Cl)s2)C1=N[N+](=O)[O-]`, the call was inactive.

For the compound `CC(C)N(C(=O)SCC(Cl)=C(Cl)Cl)C(C)C`, the compound was called inactive.

On to `FC(F)C(F)(F)OCC(Cn1cncn1)c1ccc(Cl)cc1Cl` (stereo not given), for which the compound was called inactive.

Turning to `CCOP(=S)(Oc1cnc(C(C)(C)C)nc1)OC(C)C` (stereo not given), the outcome was inactive.

Regarding `CCCCN(CC)c1c([N+](=O)[O-])cc(C(F)(F)F)cc1[N+](=O)[O-]`, the compound was classed as inactive.

As for `CCOP(=S)(OCC)Oc1cc(C)nc(C(C)C)n1`, the compound was classed as inactive.

On to `Nc1nc(N)nc(NC2CC2)n1`, for which the compound was classed as inactive.

As to `CSC1=N[C@@](C)(c2ccccc2)C(=O)N1Nc1ccccc1`, the result was inactive.

`CCc1cccc(C)c1N(C(=O)CCl)C(C)COC` (stereo not given): the result was inactive.

Take `CNC(=O)ON=C(C)SC`: the compound was classed as inactive.

For the compound `CNc1cnn(-c2cccc(C(F)(F)F)c2)c(=O)c1Cl`, the result was inactive.

Take `CSc1nnc(C(C)(C)C)c(=O)n1N`: the outcome was inactive.

For the compound `C#CC(C)(C)NC(=O)c1cc(Cl)cc(Cl)c1`, the compound was called inactive.

For the compound `CC(COc1ccc(Oc2ccccc2)cc1)Oc1ccccn1` (stereo not given), the compound was classed as inactive.

Consider `CCCSP(=O)(OCC)Oc1ccc(Br)cc1Cl` (stereo not given), for which the compound was called inactive.

On to `CC1(C(=O)Nc2ccc(O)c(Cl)c2Cl)CCCCC1`, for which the compound was classed as inactive.

For `CCOC(=O)COc1cc(-c2nn(C)c(OC(F)F)c2Cl)c(F)cc1Cl`, the compound was classed as inactive.

Regarding `CNC(=O)ON=C(SC)C(=O)N(C)C`, the compound was classed as inactive.

For `COP(=O)(OC)C(O)C(Cl)(Cl)Cl` (stereo not given), the compound was called inactive.

With `CC(C1CC1)C(O)(Cn1cncn1)c1ccc(Cl)cc1` (stereo not given), the result was inactive.

With `CN(C)C(=O)Nc1cccc(C(F)(F)F)c1`, the outcome was inactive.

In the case of `COc1cc(OC)nc(Sc2cccc(Cl)c2C(=O)O)n1`, the compound was called inactive.

On to `C#CCC1=C(C)C(OC(=O)C2C(C=C(C)C)C2(C)C)CC1=O` (stereo not given), for which the outcome was inactive.

On to `CCOP(=S)(OCC)SCCSCC`, for which the compound was classed as inactive.
